Experimental data reported in PubChem BioAssay (NCATS).
Inconclusive results are not listed. Calls of active or inactive are those of the source. Calls follow the shape of the dose curve; as a rule, active = well fitted cell-killing curve with a large enough effect; inconclusive = small, poorly fitted or top-dose-only effect, or effect the other way; inactive = flat fitted curve, though single readings scatter.

Legend:
Assay in all cases: Primary qHTS to identify gynecologic anti-cancer compounds using libraries of approved drugs and bioactive compounds (AID 1345084); also: nearly all actives have a fitted effect of over 55% in size
C33A = conditions: Gynecologic cancer cell panel viability, ATPlite luminescence, 48 h; series mostly up to 57.5 µM
How it was run: (§1)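 ATP-based viability (ATPlite), 1,000 cells/well, 16 h pre-incubation, 48 h compound at 37 C, 5% CO2, 15 min RT before read.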

CAOV3 = conditions: Gynecologic cancer cell panel viability, ATPlite luminescence, 48 h; series mostly up to 57.5 µM
How it was run: as §1

CASKI = conditions: Gynecologic cancer cell panel viability, ATPlite luminescence, 48 h; series mostly up to 57.5 µM
How it was run: as §1

Es-2 = conditions: Gynecologic cancer cell panel viability, ATPlite luminescence, 48 h; series mostly up to 57.5 µM
How it was run: as §1

HeLa = conditions: Gynecologic cancer cell panel viability, ATPlite luminescence, 48 h; series mostly up to 57.5 µM
How it was run: as §1

Hek293T = conditions: Gynecologic cancer cell panel viability, ATPlite luminescence, 48 h, control line for the selectivity index; series mostly up to 57.5 µM
How it was run: as §1

JEG-3 = conditions: Gynecologic cancer cell panel viability, ATPlite luminescence, 48 h; series mostly up to 57.5 µM
How it was run: as §1

OV90 = conditions: Gynecologic cancer cell panel viability, ATPlite luminescence, 48 h; series mostly up to 57.5 µM
How it was run: as §1

PA-1 = conditions: Gynecologic cancer cell panel viability, ATPlite luminescence, 48 h; series mostly up to 57.5 µM
How it was run: as §1

SKOV3 = conditions: Gynecologic cancer cell panel viability, ATPlite luminescence, 48 h; series mostly up to 57.5 µM
How it was run: as §1

Tov-21-G = conditions: Gynecologic cancer cell panel viability, ATPlite luminescence, 48 h; series mostly up to 57.5 µM
How it was run: as §1

Tov112D = conditions: Gynecologic cancer cell panel viability, ATPlite luminescence, 48 h; series mostly up to 57.5 µM
How it was run: as §1
% is scaled to controls: 0 for no effect and ±100 for the full control effect; potency is read from the fitted curve at half-maximal effect.

C/C1=C\CCC2=C[C@@H](OC2=O)c2c(C)coc2C1
inactive: Potency (C33A) | Potency (CAOV3) | Potency (CASKI) | Potency (Es-2) | Potency (HeLa) | Potency (Hek293T) | Potency (JEG-3) | Potency (OV90) | Potency (PA-1) | Potency (SKOV3) | Potency (Tov-21-G) | Potency (Tov112D)

C[C@@H]1CC[C@@]2(OC1)O[C@H]1C[C@H]3[C@@H]4CC=C5C[C@@H](O)CC[C@]5(C)[C@H]4CC[C@]3(C)[C@H]1[C@@H]2C
inactive: Potency (C33A) | Potency (CAOV3) | Potency (CASKI) | Potency (Es-2) | Potency (HeLa) | Potency (Hek293T) | Potency (JEG-3) | Potency (OV90) | Potency (PA-1) | Potency (SKOV3) | Potency (Tov-21-G) | Potency (Tov112D)

CC1(C)CCCC2(C)C1C(O)C=C(CO)C2(O)CO (stereo unspecified)
inactive: Potency (C33A) | Potency (CAOV3) | Potency (CASKI) | Potency (Es-2) | Potency (HeLa) | Potency (Hek293T) | Potency (JEG-3) | Potency (OV90) | Potency (PA-1) | Potency (SKOV3) | Potency (Tov-21-G) | Potency (Tov112D)

O=C(Nc1ccc(S(=O)(=O)Nc2nccs2)cc1)C(c1ccccc1)c1ccccc1
inactive: Potency (C33A) | Potency (CAOV3) | Potency (CASKI) | Potency (Es-2) | Potency (HeLa) | Potency (Hek293T) | Potency (JEG-3) | Potency (OV90) | Potency (PA-1) | Potency (SKOV3) | Potency (Tov-21-G) | Potency (Tov112D)

C[C@@H]1CC[C@]2(C(=O)O[C@@H]3O[C@H](CO)[C@@H](O)[C@H](O)[C@H]3O)CC[C@]3(C)C(=CCC4[C@@]5(C)C[C@@H](O)[C@H](O)[C@@](C)(C(=O)O[C@H]6[C@H](O)C[C@@]7(C)C(CC[C@]8(C)C7CC=C7[C@H]9[C@](C(=O)O[C@@H]%10O[C@H](CO)[C@@H](O)[C@H](O)[C@H]%10O)(CC[C@@H](C)[C@@]9(C)O)CC[C@]78C)[C@@]6(CO)C(=O)O)C5CC[C@]43C)[C@@H]2[C@]1(C)O (stereo partly specified)
inactive: activity change, negative = cytotoxicity (C33A) 2.44% [at 6.55 µM] | activity change, negative = cytotoxicity (CAOV3) 6.22% [at 6.55 µM] | activity change, negative = cytotoxicity (CASKI) 11.5% [at 6.55 µM] | activity change, negative = cytotoxicity (Es-2) -0.958% [at 6.55 µM] | activity change, negative = cytotoxicity (HeLa) -3.59% [at 6.55 µM] | activity change, negative = cytotoxicity (Hek293T) 2.04% [at 6.55 µM] | activity change, negative = cytotoxicity (JEG-3) -2.9% [at 6.55 µM] | activity change, negative = cytotoxicity (OV90) -0.495% [at 6.55 µM] | activity change, negative = cytotoxicity (PA-1) 8.04% [at 6.55 µM] | activity change, negative = cytotoxicity (SKOV3) 17.7% [at 6.55 µM] | activity change, negative = cytotoxicity (Tov-21-G) 0.548% [at 6.55 µM] | activity change, negative = cytotoxicity (Tov112D) 3.01% [at 6.55 µM]

CCC(=O)O[C@H]1C(C)(C)[C@H]([C@@H](O)C(=O)OC)[C@]2(C)C(=O)[C@@]1(O)[C@H]1O[C@]13C1CC(=O)O[C@@H](c4ccoc4)[C@]1(C)CCC32 (stereo partly specified)
inactive: Potency (C33A) | Potency (CAOV3) | Potency (CASKI) | Potency (Es-2) | Potency (HeLa) | Potency (Hek293T) | Potency (JEG-3) | Potency (OV90) | Potency (PA-1) | Potency (Tov-21-G) | Potency (Tov112D)

CC(C)S(=O)(=O)NC[C@H](C)c1ccc(NC(=O)c2cc(F)cc(F)c2)cc1
inactive: Potency (C33A) | Potency (CAOV3) | Potency (CASKI) | Potency (Es-2) | Potency (HeLa) | Potency (Hek293T) | Potency (JEG-3) | Potency (OV90) | Potency (PA-1) | Potency (SKOV3) | Potency (Tov-21-G) | Potency (Tov112D)

COc1ccc(C2=N[C@@H](c3ccc(Cl)cc3)[C@@H](c3ccc(Cl)cc3)N2C(=O)N2CCNC(=O)C2)c(OC(C)C)c1
active: Potency (PA-1) 14.1 µM
inactive: Potency (C33A) | Potency (CAOV3) | Potency (CASKI) | Potency (Es-2) | Potency (HeLa) | Potency (Hek293T) | Potency (JEG-3) | Potency (OV90) | Potency (SKOV3) | Potency (Tov112D)

CC(C)(C(=O)NCC(F)(F)C(F)(F)F)C(=O)NC1C(=O)Nc2ccccc2-c2ccccc21 (stereo unspecified)
inactive: Potency (C33A) | Potency (CAOV3) | Potency (CASKI) | Potency (Es-2) | Potency (HeLa) | Potency (Hek293T) | Potency (JEG-3) | Potency (OV90) | Potency (PA-1) | Potency (Tov-21-G) | Potency (Tov112D)

N[C@@]1(C(=O)O)CC[C@H]2[C@H](C(=O)O)[C@H]21
inactive: Potency (C33A) | Potency (CAOV3) | Potency (CASKI) | Potency (Es-2) | Potency (HeLa) | Potency (Hek293T) | Potency (JEG-3) | Potency (OV90) | Potency (PA-1) | Potency (Tov-21-G) | Potency (Tov112D)

OCCc1ccc(O[C@@H]2O[C@H](CO)[C@@H](O)[C@H](O)[C@H]2O)cc1
inactive: Potency (C33A) | Potency (CAOV3) | Potency (CASKI) | Potency (Es-2) | Potency (HeLa) | Potency (Hek293T) | Potency (JEG-3) | Potency (OV90) | Potency (PA-1) | Potency (Tov-21-G) | Potency (Tov112D)

CC(=O)O[C@@H]1[C@@H](O)[C@H](O[C@H]2CC[C@]34C[C@]35CC[C@]3(C)[C@@H]([C@@]6(C)CC[C@@H](C(C)(C)O)O6)[C@@H](O)C[C@@]3(C)[C@@H]5C[C@H](O[C@@H]3O[C@H](CO)[C@@H](O)[C@H](O)[C@H]3O)[C@H]4C2(C)C)OC[C@H]1O
inactive: Potency (C33A) | Potency (CAOV3) | Potency (CASKI) | Potency (Es-2) | Potency (HeLa) | Potency (Hek293T) | Potency (JEG-3) | Potency (OV90) | Potency (PA-1) | Potency (Tov-21-G) | Potency (Tov112D)

C=CC1C(OC2OC(CO)C(O)C(O)C2O)OC=C(C(=O)OC)C1CC1CC(=O)CC(CCc2ccc(O)cc2)O1 (stereo unspecified)
inactive: Potency (C33A) | Potency (CAOV3) | Potency (CASKI) | Potency (Es-2) | Potency (HeLa) | Potency (Hek293T) | Potency (JEG-3) | Potency (OV90) | Potency (PA-1) | Potency (SKOV3) | Potency (Tov112D)

COc1ccc(CCO[C@@H]2O[C@H](CO[C@@H]3OC[C@H](O)[C@H](O)[C@H]3O)[C@@H](O)[C@H](O)[C@H]2O)cc1
inactive: Potency (C33A) | Potency (CAOV3) | Potency (CASKI) | Potency (Es-2) | Potency (HeLa) | Potency (Hek293T) | Potency (JEG-3) | Potency (OV90) | Potency (PA-1) | Potency (SKOV3) | Potency (Tov-21-G) | Potency (Tov112D)
